Test results reported in ChEMBL document CHEMBL3988442, “University of Dundee, Small-Polar-MMV Screening Library” (2021).
For some assays here: Potency and affinity values are given separately.

Legend:
Design in all cases: scale not given: direction of the effect not stated beside the values
[1] = target: Protein translocase subunit SecA (Escherichia coli (strain K12)) (UniProt P10408); experiment: Assay to Identify E. coli SecA ATPase Inhibitors; format: functional; conditions: 30 µM
[2] = target: T1, Ubiquitin-activating enzyme e1, putative (Leishmania donovani (strain BPK282A1)) (UniProt E9BSI1); experiment: Leishmania donovani Ubiquitin Activating Enzyme (LdE1); format: functional; conditions: 30 µM
T1 sequence (whole entry): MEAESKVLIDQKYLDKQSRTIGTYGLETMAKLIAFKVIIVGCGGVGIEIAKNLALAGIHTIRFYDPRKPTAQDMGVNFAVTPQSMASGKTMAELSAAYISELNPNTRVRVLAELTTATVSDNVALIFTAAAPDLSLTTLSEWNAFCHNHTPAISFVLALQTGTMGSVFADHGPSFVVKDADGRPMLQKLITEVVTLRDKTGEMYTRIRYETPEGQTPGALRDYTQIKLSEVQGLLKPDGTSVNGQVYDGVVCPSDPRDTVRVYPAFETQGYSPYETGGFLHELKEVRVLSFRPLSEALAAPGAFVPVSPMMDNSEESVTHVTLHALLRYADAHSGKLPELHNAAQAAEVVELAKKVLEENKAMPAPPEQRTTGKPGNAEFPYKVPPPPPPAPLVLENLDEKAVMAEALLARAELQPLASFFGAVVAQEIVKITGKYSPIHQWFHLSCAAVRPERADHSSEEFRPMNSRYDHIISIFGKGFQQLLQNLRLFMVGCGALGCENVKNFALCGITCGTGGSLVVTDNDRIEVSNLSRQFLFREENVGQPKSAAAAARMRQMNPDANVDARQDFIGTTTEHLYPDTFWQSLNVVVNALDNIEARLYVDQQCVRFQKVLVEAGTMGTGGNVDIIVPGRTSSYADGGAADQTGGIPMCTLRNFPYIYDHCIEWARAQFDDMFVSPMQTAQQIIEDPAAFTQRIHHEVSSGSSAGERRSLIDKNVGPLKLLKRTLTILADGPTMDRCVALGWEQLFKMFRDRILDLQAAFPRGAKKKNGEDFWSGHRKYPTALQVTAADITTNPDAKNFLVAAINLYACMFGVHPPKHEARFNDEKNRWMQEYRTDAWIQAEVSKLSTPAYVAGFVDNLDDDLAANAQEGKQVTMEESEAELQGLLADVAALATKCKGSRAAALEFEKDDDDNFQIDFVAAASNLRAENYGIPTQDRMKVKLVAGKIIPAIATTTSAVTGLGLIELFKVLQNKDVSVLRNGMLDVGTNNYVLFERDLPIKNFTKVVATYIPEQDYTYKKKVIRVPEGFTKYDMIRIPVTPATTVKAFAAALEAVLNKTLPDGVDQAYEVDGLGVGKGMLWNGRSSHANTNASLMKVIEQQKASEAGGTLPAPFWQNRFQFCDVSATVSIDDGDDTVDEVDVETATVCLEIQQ

[3] = target: AMP-activated protein kinase, AMPK (Homo sapiens) (UniProt P54646+O43741+P54619+Q9UGJ0+Q9Y478+Q13131+Q9UGI9); experiment: AMP-dependent Kinase enzyme assay. An in vitro enzyme assay that detects ADP turnover that is directly proportional to AMPK activity. This uses naive AMPK that is activated during the assay with MK-8722; format: functional; conditions: 30 µM
[4] = target: Sialic acid-binding Ig-like lectin 9 (Homo sapiens) (UniProt Q9Y336); experiment: Hs-Siglec9 ALPHAscreen SOP 20170721; conditions: 10 µM
Trypanosoma cruzi = experiment: Trypanosoma cruzi phosphomannomutase and mannose-1-phosphate guanylyltransferase assay; format: functional; conditions: 10 µM
[5] = target: T2, Arginase-2, mitochondrial (Homo sapiens) (UniProt P78540); experiment: in vitro enzyme assay to detect the production of urea directly proportional to the activity of Arginase II; format: functional; conditions: 33.3 µM; note: in the data most compounds retested in dose-response had high values
T2 sequence (whole entry): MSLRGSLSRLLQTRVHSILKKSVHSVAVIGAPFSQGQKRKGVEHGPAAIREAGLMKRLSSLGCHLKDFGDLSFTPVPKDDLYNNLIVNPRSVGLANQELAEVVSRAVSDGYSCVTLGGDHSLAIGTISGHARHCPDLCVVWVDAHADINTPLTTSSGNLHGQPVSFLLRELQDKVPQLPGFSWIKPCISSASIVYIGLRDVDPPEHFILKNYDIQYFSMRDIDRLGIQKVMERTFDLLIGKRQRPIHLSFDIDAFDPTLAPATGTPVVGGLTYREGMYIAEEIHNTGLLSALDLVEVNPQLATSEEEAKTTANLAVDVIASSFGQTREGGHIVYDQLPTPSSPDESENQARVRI

[6] = target: T3, Proteasome subunit beta (Trypanosoma cruzi) (UniProt O96673); experiment: Trypanosoma cruzi proteasome chymotrypsin-like activity (TcProtChymo) assay.; note: in the data most compounds retested in dose-response had high values; format: functional; conditions: 9.37 µM
T3 sequence (whole entry): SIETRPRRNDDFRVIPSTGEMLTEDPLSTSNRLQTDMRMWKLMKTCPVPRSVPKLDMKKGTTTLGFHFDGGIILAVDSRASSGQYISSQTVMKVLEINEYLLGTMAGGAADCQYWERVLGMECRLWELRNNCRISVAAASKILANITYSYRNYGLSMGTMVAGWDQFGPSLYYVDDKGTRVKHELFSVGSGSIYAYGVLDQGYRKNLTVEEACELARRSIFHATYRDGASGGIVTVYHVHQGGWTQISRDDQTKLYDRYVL

Homo sapiens = species on record: Homo sapiens; experiment: To identify inhibition of the IFN signalling (Jak-Stat) pathway via expression of an eGFP reporter gene under the control of an IFN-stimulated response element (ISRE) containing MxA promoter.; format: functional; conditions: 30 µM
[7] = target: T4, Tyrosyl-tRNA synthetase, putative (Trypanosoma cruzi (strain CL Brener)) (UniProt Q4DSP6); experiment: Trypanosoma cruzi tyrosyl tRNA synthetase (TcYRS) _High Tyrosine SOP; format: functional; conditions: 30 µM; note: in the data most compounds retested in dose-response had high values
T4 sequence (whole entry): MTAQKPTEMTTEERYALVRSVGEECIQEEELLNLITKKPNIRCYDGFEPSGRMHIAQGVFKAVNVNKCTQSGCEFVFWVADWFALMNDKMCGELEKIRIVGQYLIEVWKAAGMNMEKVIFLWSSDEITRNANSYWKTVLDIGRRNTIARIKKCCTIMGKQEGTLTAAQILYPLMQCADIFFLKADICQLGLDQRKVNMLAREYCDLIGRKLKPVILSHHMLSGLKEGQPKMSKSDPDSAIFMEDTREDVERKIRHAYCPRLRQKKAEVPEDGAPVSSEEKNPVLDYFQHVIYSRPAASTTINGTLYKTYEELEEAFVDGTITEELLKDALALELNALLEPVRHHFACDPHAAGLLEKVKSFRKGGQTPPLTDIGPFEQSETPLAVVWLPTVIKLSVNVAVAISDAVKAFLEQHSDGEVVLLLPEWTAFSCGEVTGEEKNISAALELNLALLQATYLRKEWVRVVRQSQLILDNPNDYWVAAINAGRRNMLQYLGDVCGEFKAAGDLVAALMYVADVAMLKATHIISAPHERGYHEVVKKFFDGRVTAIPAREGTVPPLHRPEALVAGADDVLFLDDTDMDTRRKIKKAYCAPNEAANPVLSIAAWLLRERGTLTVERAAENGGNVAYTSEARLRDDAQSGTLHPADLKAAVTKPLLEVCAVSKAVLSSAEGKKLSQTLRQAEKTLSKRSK

[8] = target: T4, Tyrosyl-tRNA synthetase, putative (Trypanosoma cruzi (strain CL Brener)); experiment: Trypanosoma cruzi tyrosyl tRNA synthetase (TcYRS) SOP; format: functional; conditions: 30 µM
[9] = target: Chromo domain-containing protein 1 (Saccharomyces cerevisiae (strain ATCC 204508 / S288c) (Baker's yeast)) (UniProt P32657); experiment: ScCHD-1 Enzyme Inhibition Assay; format: functional; conditions: 30 µM; note: in the data most compounds retested in dose-response had high values
Chain of Chromo domain-containing protein 1 (Saccharomyces cerevisiae (strain ATCC 204508 / S288c) (Baker's yeast)) (P32657 whole entry, the tested form may be a part): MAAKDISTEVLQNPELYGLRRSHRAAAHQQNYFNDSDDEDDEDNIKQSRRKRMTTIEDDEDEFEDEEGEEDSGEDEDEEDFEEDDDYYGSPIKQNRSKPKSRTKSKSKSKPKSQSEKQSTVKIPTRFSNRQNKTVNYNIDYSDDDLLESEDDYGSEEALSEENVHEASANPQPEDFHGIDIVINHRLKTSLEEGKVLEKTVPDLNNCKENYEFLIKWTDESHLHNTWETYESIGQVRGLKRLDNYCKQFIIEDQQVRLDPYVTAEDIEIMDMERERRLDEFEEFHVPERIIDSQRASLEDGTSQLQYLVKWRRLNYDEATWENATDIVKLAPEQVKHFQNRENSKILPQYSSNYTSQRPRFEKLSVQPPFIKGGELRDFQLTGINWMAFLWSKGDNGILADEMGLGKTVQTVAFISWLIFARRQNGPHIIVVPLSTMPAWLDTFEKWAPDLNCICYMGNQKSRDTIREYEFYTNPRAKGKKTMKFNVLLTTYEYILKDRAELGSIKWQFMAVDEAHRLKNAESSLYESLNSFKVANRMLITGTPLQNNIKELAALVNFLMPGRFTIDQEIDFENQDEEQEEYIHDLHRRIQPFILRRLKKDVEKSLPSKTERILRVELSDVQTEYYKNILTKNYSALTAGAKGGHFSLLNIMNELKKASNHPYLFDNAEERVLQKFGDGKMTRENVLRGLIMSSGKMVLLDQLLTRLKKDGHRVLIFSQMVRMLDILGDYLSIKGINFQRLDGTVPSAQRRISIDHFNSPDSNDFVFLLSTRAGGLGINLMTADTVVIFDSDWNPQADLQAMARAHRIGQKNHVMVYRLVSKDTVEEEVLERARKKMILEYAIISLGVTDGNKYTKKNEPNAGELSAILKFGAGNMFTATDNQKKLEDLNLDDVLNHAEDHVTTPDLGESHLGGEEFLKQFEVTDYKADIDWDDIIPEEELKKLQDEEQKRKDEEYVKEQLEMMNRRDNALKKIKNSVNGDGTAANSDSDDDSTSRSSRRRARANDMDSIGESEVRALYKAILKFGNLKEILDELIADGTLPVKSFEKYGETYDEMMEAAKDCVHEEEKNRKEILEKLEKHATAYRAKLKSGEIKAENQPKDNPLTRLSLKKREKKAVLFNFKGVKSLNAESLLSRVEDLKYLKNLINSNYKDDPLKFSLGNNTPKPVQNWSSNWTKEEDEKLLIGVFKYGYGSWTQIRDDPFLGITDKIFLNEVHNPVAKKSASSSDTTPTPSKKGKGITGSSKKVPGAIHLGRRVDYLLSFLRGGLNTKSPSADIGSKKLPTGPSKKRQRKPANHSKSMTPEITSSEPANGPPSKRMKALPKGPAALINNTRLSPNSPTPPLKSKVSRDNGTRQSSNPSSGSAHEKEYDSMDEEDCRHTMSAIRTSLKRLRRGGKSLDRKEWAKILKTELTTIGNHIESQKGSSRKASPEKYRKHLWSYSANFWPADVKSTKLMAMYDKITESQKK

Chain of Protein translocase subunit SecA (Escherichia coli (strain K12)) (P10408 whole entry): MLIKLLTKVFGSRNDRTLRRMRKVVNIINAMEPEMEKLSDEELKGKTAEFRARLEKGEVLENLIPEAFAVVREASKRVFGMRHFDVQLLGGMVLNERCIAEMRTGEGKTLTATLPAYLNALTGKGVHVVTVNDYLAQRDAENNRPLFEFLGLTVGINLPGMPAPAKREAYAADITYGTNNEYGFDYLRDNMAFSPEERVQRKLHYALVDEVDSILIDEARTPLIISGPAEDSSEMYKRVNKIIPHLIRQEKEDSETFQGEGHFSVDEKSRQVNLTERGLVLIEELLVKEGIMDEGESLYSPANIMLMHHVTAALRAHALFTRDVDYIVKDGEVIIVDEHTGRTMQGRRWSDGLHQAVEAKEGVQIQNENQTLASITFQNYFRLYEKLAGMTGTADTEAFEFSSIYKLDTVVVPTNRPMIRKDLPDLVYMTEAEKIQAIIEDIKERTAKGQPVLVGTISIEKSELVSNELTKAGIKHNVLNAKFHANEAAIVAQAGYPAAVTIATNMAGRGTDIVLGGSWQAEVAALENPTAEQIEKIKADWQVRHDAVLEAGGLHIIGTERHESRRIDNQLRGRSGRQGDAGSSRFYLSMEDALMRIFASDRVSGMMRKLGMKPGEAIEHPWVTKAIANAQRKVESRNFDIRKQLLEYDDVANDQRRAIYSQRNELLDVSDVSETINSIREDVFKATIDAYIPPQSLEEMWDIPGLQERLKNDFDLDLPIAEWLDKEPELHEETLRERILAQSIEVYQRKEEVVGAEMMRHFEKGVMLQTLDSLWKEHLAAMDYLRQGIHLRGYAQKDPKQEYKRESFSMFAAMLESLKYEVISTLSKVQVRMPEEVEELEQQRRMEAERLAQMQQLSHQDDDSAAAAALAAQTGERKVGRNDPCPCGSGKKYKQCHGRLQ
Chain of Sialic acid-binding Ig-like lectin 9 (Homo sapiens) (Q9Y336 whole entry): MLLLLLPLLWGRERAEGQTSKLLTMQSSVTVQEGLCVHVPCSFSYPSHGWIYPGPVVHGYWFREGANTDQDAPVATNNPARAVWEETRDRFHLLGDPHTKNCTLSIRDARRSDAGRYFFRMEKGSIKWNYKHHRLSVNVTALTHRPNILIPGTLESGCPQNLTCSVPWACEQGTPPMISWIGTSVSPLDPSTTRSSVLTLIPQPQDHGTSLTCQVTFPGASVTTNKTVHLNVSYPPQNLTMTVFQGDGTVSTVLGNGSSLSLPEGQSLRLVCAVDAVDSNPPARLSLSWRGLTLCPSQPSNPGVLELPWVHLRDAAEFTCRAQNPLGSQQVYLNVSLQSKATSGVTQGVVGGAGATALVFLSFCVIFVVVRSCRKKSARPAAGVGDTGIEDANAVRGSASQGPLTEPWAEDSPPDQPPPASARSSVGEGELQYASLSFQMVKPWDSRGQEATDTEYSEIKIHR

| SMILES | Percent Effect [1] | Percent Effect [2] | Percent Effect [3] | Percent Effect [4] | Percent Effect (Trypanosoma cruzi) | Percent Effect [5] | Percent Effect [6] | Percent Effect (Homo sapiens) | Percent Effect [7] | Percent Effect [8] | Percent Effect [9] |
| --- | --- | --- | --- | --- | --- | --- | --- | --- | --- | --- | --- |
| Cc1nc(C)n(C2CCCN(C(=O)COCc3ccccc3)C2)n1 (configuration not stated) | -0.388% | 0% | 25.2% | 9.37% | 2.25% | 1.78% | -4.22% | 4.38% | 3.88% | 12.2% | -7.13% |
| COc1ccc(CN2CC[C@H](NC(C)=O)[C@@H](O)CC2)c(OC)c1 | -4.21% | 4.05% | 9.24% | 3.43% | 2.77% | -2.55% | 13.6% | 13% | -1.07% | 1.3% | -12.5% |
| Cc1scc(C(=O)N2CCC3(CC(=O)NC3=O)C2)c1-c1ccccc1 (configuration not stated) | -2.27% | 5.41% | 3.06% | 1.45% | 1.35% | 2.86% | 12.2% | 0.902% | 8.99% | 9.76% | -5.21% |
| CCOC[C@@H]1CCC[C@@]12CN(Cc1nccs1)CCO2 | 0.173% | 16% | -1.62% | -5.32% | 0.787% | 3.5% | 17.4% | 10.8% | 7.45% | 19.2% | -7.27% |
| O=C(C1CCCCN1Cc1nc(-c2ccco2)no1)N1CCCC1 (configuration not stated) | -8.23% | -2.7% | 7.91% | 4.5% | -5.11% | -1.66% | 2.33% | 6.46% | 0% | 3.66% | 5.11% |
| CCN(C(=O)COC)C(c1cccnc1)c1ccc2c(c1)CCO2 (configuration not stated) | 2.93% | 2.74% | 0.259% | 5.98% | -8.13% | -1.2% | 19.8% | 5.88% | 9.38% | 11.1% | -1.24% |
| COc1c(CNCCNC(=O)Cc2ccc(F)cc2)c(C)nn1C | -1.17% | 13.5% | 1.18% | -2.01% | -7.52% | -4.99% | 13.1% | 12.1% | 1.98% | -18.3% | -8.36% |
| CC(C)NC(=O)[C@@H]1C[C@H](N)CN1C(=O)c1cc2ccccc2[nH]c1=O | -3.02% | 20.8% | -9.81% | 9.13% | 4.76% | 4.86% | 12.3% | -0.74% | 8.42% | 15.4% | -6.54% |
| COCc1nc(C(=O)N2CCCC2c2ccccc2C)cs1 (configuration not stated) | -2.11% | 3.8% | 3.68% | 5.3% | 0.513% | -4.09% | 13.2% | 16.4% | 9.38% | 22.8% | -22.3% |
| Fc1ccc(OCCCN2CCOC(Cn3cncn3)C2)cc1 (configuration not stated) | -1.31% | -3.8% | 6.98% | 5.51% | 3.79% | -3.23% | 3.43% | 2.48% | 0% | 2.53% | -15.5% |
| COc1c(CNC2CCCc3ccccc32)c(C(C)C)nn1C (configuration not stated) | -5.37% | 21.6% | -16.6% | 17.5% | 7.71% | -5.73% | 3.59% | 6.78% | 4.95% | 18.3% | -4.82% |
| CC(C)c1cc(NC(=O)CN2CCc3ccccc3C2)on1 | -4.45% | 28.6% | -1.59% | 2.02% | 5.99% | -2.85% | 10.6% | 14.1% | 7.77% | 26.8% | -12.1% |
| Cc1ccc(-c2nnc(CN3CCc4cnc(C)nc4C3)o2)cc1 | -4.56% | 0% | -17.5% | 15.5% | 11.2% | -13.9% | 10.4% | 15.6% | 18.8% | 30.5% | -10.7% |
| O=C(c1ccn(-c2cccc(Cl)c2)n1)N1CCN(C2CC2)CC1 | -11.5% | 10.4% | -3.12% | 2.64% | -4.49% | -1.78% | 27.5% | 29.6% | -0.971% | -4.88% | -3.18% |
| Cc1ccc(C(=O)NS(=O)(=O)c2ccccc2C)c(=O)[nH]1 | -3.76% | 8.11% | -4.75% | 9.94% | -5.85% | -6.84% | 4.85% | 15.8% | 7.92% | 6.1% | 1.56% |
| Cc1cccc(COC[C@@H]2CC[C@H]3[C@H](CCN3Cc3ccco3)O2)n1 | -0.0692% | 16.4% | -0.44% | 9.35% | 7.74% | -2.79% | 15.2% | -16.7% | 5.21% | 13.6% | -7.59% |
| O=C(O)C1(Cc2cc(-c3ccc(F)cc3F)no2)CCOCC1 | -4.49% | 4.05% | 11% | -5.88% | -8.3% | -9.51% | 14.2% | 6.33% | -4.3% | -1.3% | -7.79% |
| CCSc1cc(C(=O)NCCC(=O)Nc2ccccn2)ccn1 | -5.48% | 2.74% | -2.02% | 1.7% | 6.27% | 0.909% | 8.16% | 15.8% | 5.38% | 17.5% | -3.9% |
| CN(C)C(=O)N1CCN(C(=O)CCc2ccccc2)[C@H]2CS(=O)(=O)C[C@H]21 | -0.417% | 5.41% | -5.99% | 6.47% | 4.44% | -2.86% | 15.3% | 23.4% | 8.99% | 9.76% | -2.21% |
| O=C(NCC1CCCO1)c1c(-n2cnnn2)sc2c1CCC2 (configuration not stated) | -5.27% | 5.26% | 6.31% | -1.47% | -2.82% | 3.55% | 17.6% | -12.3% | 3.19% | 7.79% | -4.34% |
| Cc1cc(N2CCC(N(C)C(=O)c3ccccc3)CC2)nc(C)n1 | -2.59% | 19.2% | 2.37% | 4.5% | 5.09% | 10.4% | 11.4% | 29.3% | 7.53% | 17.5% | -8.12% |
| Cc1noc([C@@]23CCO[C@@H]2CCN(C(=O)c2sccc2C)C3)n1 | -3.07% | 5.33% | 2.33% | -2.88% | 2.12% | -46.1% | 0.513% | 1.48% | 1.04% | 0% | 1.44% |
